Results published in PubChem BioAssay (NCATS).
Records with an inconclusive call do not appear. Active and inactive are the calls of the source. Unless noted, the call rests on the fitted dose curve; in most records, active means well fitted curve in either direction with a large enough effect (not every such curve was filed as active); inconclusive means small, poorly fitted or top-dose-only effect, or another doubt; inactive means flat fitted curve, though single readings scatter.

Key:
[1] = molecular target: Lysosomal acid glucosylceramidase (Homo sapiens) (UniProt P04062); experiment: Glucocerebrosidase-p2 (AID 348; in the data active means potency below about 10 µM; further: potency means the concentration at half of the fitted maximal effect); conditions: purified GBA, blue fluorogenic substrate, 40 min
Summary of the method: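 Normal human glucocerebrosidase (0.2 nM) with blue fluorogenic substrate (80 uM final) in citrate/phosphate pH 5.9 with 10mM sodium taurocholate, 0.01% tween-20; 40 min RT, NaOH/glycine stop; fluorescence Ex 365/Em 440; AC50 from a titration from 0.6 nM upwards.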

[2] = AP1 Signaling Pathway (AID 357); conditions: ME-180 AP-1-bla reporter, EGF-induced, beta-lactamase ratio, 5 h; at 7.69 µM (top of the series) unless noted; further: on the % scale 0 is the no-effect control and ±100 the full control effect
Summary of the method: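 ME-180 cells with beta-lactamase reporter under AP-1 response element, stimulated with EC50 EGF; compounds tested in titration series, 5 h at 37 °C. CCF4 substrate added 2.5 h at room temperature; 460/530 nm emission ratio gave %activity and AC50.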

[3] = molecular target: Cytochrome P450 1A2 (Homo sapiens) (UniProt P05177); experiment: p450-cyp1a2 (AID 410; calls by dose curve; further: potency means the concentration at half of the fitted maximal effect;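 on activity change, negative = inhibition: -100% = full effect of reference inhibitor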); conditions: recombinant CYP1A2, luciferin-ME demethylation, luminescence; series mostly up to 11.4 µM
Summary of the method: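 Luminescent demethylation readout: Luciferin-ME (100uM, equal to Km) turned over by 20nM CYP1A2 for 60 min at room temperature after NADPH regeneration addition, following 10 min compound preincubation. Normalization used 57 uM furafylline as full inhibition.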

[4] = NFAT Signaling Pathway (AID 444); conditions: Jurkat NFAT-bla M1, carbachol, beta-lactamase ratio, 5 h; at 7.69 µM (top of the series) unless noted;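 further: carbachol stimulus at about its EC50 of 1 µM final; on the % scale 0 is the no-effect control and ±100 the full control effect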
Summary of the method: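 Jurkat cells carrying an NFAT-driven β-lactamase reporter and co-transfected muscarinic M1 receptor were treated with compound plus carbachol (1 uM final, an EC50 level) for 5 h at 37 °C. CCF4 loading followed for 1 h at RT; 460/530 nm ratio gave %activity.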

[5] = Stat Signaling Pathway (AID 446); conditions: ME-180 (cervical carcinoma) SIE beta-lactamase reporter, IL-6 stimulated, 5 h; at 7.69 µM (top of the series) unless noted;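 further: ME-180 cervical cancer cells given 40 pM IL-6 alongside compound; SIE-controlled beta-lactamase reporter measured as 460/530 nm FRET emission ratio; on the % scale 0 is the no-effect control and ±100 the full control effect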
Summary of the method: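 FRET read-out (405 nm excitation, 460/530 nm emission) of a beta-lactamase reporter under a STAT-inducible element in ME-180 cervical carcinoma cells. Cells with compound receive 40 pM IL-6 for 5 h. Values are normalised to AC90 stimulation and AC90 JAK-inhibitor controls.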

[6] = molecular target: Glucocorticoid receptor (Homo sapiens) (UniProt P04150); experiment: GR-GFP Redistribution (AID 450;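 active means compounds whose dose series gives a full or clear partial fitted curve of increased nuclear translocation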; further: potency means the concentration at half of the fitted maximal effect); conditions: U2OS GR-GFP nuclear translocation, laser cytometry, 2 h
[7] = molecular target: Glucocorticoid receptor (Homo sapiens) (UniProt P04150); experiment: GR-EFC Redistribution (AID 451; calls by dose curve; further: potency means the concentration at half of the fitted maximal effect); conditions: CHO-K1 GR-EFC translocation, beta-gal luminescence, 2 h
Summary of the method: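 CHO-K1 cells stably expressing nuclear-localized β-gal enzyme acceptor and GR fused C-terminally to the enzyme donor fragment; ligand-driven nuclear translocation restores β-gal by complementation. Compounds titrated up to 46 uM final, 2 h at 37 °C; luminescence read.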

[8] = molecular target: Mitogen-activated protein kinase 10 (Mus musculus) (UniProt Q61831); experiment: JNK3 AlphaScreen Assay (AID 530); conditions: JNK3 lysate, c-Jun phosphorylation; series mostly up to 11.4 µM;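 further: kinase came from lysate of stimulated human HepG2 cells; signal reports phosphorylation of biotinylated GST-cJun 1-79 at Ser73 with 10 µM ATP; on the % scale 0 is the no-effect control and ±100 the full control effect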
Summary of the method: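 Phosphorylation of biotinylated GST-cJun(1-79) at Ser73 is measured by AlphaScreen proximity luminescence. Enzyme is JNK3 in HepG2 lysates activated with interleukin-1beta and tumor necrosis factor alpha; ATP is 10 uM final.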

[9] = molecular target: 3',5'-cyclic-AMP phosphodiesterase 4B (Homo sapiens) (UniProt Q07343); experiment: qHTS Assay for Inhibitors of PDE-IV (AID 607; active means well fitted activation curve with a large enough effect in the main read-out, with a control signal flat, not every such curve was filed as active; further: % of control where 0% means no effect); conditions: HEK293 ACTOne CNG channel cells, membrane potential fluorescence; series mostly up to 22.9 µM
Summary of the method: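 Cell-based read-out of cAMP via a modified cyclic nucleotide-gated channel and membrane potential dye (535/590 nm) in HEK293 cells expressing PDE4 endogenously. Compounds tested up to 22.9 uM final; 100 uM RO 20-1724 reference.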

Sequence of Lysosomal acid glucosylceramidase (Homo sapiens) (P04062 whole entry, looked up): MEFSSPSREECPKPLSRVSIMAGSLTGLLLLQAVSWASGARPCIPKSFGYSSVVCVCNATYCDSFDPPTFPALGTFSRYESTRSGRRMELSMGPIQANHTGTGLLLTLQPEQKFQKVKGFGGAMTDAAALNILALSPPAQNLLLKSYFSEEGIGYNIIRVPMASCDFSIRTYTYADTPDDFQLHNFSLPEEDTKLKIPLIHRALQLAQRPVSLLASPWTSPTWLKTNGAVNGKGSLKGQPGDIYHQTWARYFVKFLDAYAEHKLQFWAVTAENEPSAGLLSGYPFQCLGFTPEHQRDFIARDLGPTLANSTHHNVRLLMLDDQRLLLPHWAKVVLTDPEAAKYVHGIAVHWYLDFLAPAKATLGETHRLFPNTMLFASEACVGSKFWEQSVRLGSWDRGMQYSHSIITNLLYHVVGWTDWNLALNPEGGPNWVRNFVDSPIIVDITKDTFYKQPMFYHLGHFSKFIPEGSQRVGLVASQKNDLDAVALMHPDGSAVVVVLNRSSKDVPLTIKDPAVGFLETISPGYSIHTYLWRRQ
Sequence of 3',5'-cyclic-AMP phosphodiesterase 4B (Homo sapiens) (Q07343 whole entry, looked up): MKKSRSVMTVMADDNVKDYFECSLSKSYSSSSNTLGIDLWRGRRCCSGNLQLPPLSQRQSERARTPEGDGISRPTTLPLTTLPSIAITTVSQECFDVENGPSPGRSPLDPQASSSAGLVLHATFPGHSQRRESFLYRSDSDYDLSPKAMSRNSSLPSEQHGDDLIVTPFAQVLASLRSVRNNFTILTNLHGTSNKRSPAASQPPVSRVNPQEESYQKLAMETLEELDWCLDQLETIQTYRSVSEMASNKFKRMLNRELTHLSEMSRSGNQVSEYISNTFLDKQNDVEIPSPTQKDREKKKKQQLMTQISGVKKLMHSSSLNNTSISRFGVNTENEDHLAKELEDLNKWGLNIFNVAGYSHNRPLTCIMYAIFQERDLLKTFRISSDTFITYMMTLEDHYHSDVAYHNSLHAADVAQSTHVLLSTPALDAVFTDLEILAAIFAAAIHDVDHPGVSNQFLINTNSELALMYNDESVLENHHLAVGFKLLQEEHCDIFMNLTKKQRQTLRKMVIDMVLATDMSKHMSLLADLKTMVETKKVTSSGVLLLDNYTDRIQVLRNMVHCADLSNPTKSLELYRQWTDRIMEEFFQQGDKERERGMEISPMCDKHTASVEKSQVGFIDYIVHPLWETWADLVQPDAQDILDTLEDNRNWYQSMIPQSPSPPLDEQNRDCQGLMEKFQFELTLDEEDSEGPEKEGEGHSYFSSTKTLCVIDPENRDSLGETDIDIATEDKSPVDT
Sequence of Glucocorticoid receptor (Homo sapiens) (P04150 whole entry, looked up, the tested form may be a part): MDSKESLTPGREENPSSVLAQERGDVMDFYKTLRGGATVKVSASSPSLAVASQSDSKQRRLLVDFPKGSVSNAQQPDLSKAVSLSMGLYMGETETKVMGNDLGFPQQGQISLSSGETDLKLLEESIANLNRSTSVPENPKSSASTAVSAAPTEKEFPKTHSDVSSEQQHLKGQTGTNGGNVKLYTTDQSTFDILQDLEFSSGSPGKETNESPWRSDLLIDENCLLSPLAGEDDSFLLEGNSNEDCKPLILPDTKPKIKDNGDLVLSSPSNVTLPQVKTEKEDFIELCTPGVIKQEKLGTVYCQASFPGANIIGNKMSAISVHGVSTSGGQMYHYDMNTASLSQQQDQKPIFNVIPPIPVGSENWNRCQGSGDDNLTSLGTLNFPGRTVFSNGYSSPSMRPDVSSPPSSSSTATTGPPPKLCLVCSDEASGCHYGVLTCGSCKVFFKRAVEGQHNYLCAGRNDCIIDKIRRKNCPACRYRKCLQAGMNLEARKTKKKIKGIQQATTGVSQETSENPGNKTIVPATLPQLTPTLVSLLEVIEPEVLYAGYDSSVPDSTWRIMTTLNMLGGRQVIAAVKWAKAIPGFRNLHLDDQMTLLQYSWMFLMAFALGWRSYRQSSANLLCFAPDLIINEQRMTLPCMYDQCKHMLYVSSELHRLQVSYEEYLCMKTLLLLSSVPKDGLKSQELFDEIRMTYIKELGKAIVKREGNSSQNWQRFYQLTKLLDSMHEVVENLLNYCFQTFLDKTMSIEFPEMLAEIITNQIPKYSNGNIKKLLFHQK
Sequence of Cytochrome P450 1A2 (Homo sapiens) (P05177 whole entry, looked up): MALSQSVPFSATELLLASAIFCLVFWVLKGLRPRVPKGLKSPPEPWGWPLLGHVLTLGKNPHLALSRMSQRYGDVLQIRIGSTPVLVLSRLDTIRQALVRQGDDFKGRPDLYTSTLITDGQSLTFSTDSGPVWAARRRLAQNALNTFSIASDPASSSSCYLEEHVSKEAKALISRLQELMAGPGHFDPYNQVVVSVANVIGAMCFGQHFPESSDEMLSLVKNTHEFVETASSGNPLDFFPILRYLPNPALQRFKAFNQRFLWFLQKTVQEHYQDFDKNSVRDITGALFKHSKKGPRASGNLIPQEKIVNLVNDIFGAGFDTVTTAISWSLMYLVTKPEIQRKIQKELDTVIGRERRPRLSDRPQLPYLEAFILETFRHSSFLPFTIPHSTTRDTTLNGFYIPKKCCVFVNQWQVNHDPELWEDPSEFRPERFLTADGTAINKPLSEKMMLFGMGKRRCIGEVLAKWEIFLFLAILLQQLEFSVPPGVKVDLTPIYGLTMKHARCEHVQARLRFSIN

NC([N-]/N=C/c1ccccn1)=[S]=[Fe].O=S(=O)(O)O
inactive: Potency [1] > 11.4 µM | activity change, negative = inhibition [2] 8.56% | activity change, negative = inhibition [3] 15.8% [at 2.29 µM] | activity change, negative = inhibition [4] -1.69% | activity, negative = inhibition [5] -13.8% | Potency [6] > 46 µM | Potency [7] > 9.22 µM | Potency [8] | Potency [9]

C[C@@H](CSC(=N)N)C(N)=O
inactive: Potency [1] > 11.4 µM | activity change, negative = inhibition [2] -3.05% | activity change, negative = inhibition [3] -6.6% [at 2.29 µM] | activity change, negative = inhibition [4] 13.8% | activity, negative = inhibition [5] 9.57% | Potency [6] > 46 µM | Potency [7] > 9.22 µM | Potency [8] | Potency [9]

Nc1nc(-c2cccnc2)cc(-c2cc(-c3cccnc3)nc(N)n2)n1
inactive: Potency [1] > 11.4 µM | activity change, negative = inhibition [2] 16.4% | activity change, negative = inhibition [3] -15.9% [at 2.29 µM] | activity change, negative = inhibition [4] 12.8% | activity, negative = inhibition [5] 1.62% | Potency [6] > 46 µM | Potency [7] > 9.22 µM | Potency [8] | Potency [9]

O=C1CC[C@H](NC(=O)c2ccccc2)C(=O)N1
inactive: Potency [1] > 11.4 µM | activity change, negative = inhibition [2] 5.12% | Potency [3] | activity change, negative = inhibition [4] 4.46% | activity, negative = inhibition [5] 2.96% | Potency [6] > 46 µM | Potency [7] > 9.22 µM | Potency [8] | Potency [9]

O=C(O)c1c2c(c(O)c3c1CN(C1CCCCC1)CO3)OCN(C1CCCCC1)C2
inactive: Potency [1] > 11.4 µM | activity change, negative = inhibition [2] 4.96% | Potency [3] | activity change, negative = inhibition [4] 29.1% | activity, negative = inhibition [5] 0.651% | Potency [6] > 46 µM | Potency [7] > 9.22 µM | Potency [8] | Potency [9]

CCOC(=O)c1c(C)c(C)n2c1NC(=O)C2
active: Potency [3] 2 µM
inactive: Potency [1] > 11.4 µM | activity change, negative = inhibition [2] 3.42% | activity change, negative = inhibition [4] -19.4% | activity, negative = inhibition [5] -3.92% | Potency [6] > 46 µM | Potency [7] > 9.22 µM | Potency [8] | Potency [9]

COc1ccc2c3c([nH]c2c1)[C@H]1C[C@@H]2[C@@H](C[C@@H](O)[C@H](OC)[C@H]2C(=O)O)CN1CC3
inactive: Potency [1] > 11.4 µM | activity change, negative = inhibition [2] -5.49% | Potency [3] | activity change, negative = inhibition [4] 0.887% | activity, negative = inhibition [5] -7.32% | Potency [6] > 46 µM | Potency [7] > 9.22 µM | Potency [8] | Potency [9]

N#C[C@H]1CN[C@H](N)N[C@@H]1N
inactive: Potency [1] > 11.4 µM | activity change, negative = inhibition [2] 2.11% | activity change, negative = inhibition [3] -11.6% [at 2.29 µM] | activity change, negative = inhibition [4] 6.86% | activity, negative = inhibition [5] 13.9% | Potency [6] > 46 µM | Potency [7] > 9.22 µM | Potency [8] | Potency [9]

CC[C@H](CN(C)C)C(=O)c1ccco1
inactive: Potency [1] > 11.4 µM | activity change, negative = inhibition [2] 3.81% | Potency [3] | activity change, negative = inhibition [4] -14.2% | activity, negative = inhibition [5] -1.8% | Potency [6] > 46 µM | Potency [7] > 9.22 µM | Potency [8] | Potency [9]

C/C(=N\O)c1cccc[n+]1Cc1ccccc1
inactive: Potency [1] > 11.4 µM | activity change, negative = inhibition [2] -1.8% | Potency [3] | activity change, negative = inhibition [4] -12.3% | activity, negative = inhibition [5] 11.4% | Potency [6] > 46 µM | Potency [7] > 9.22 µM | Potency [8] | Potency [9]

O=C(O)CC[C@@]1(c2ccccc2)NC(=O)NC1=O
inactive: Potency [1] > 11.4 µM | activity change, negative = inhibition [2] 3.07% | Potency [3] | activity change, negative = inhibition [4] 8.48% | activity, negative = inhibition [5] 2.02% | Potency [6] > 46 µM | Potency [7] > 9.22 µM | Potency [8] | Potency [9]

NS(=O)(=O)c1ccc(NC2(C(=O)O)CCCC2)cc1
active: Potency [3] 0.794 µM
inactive: Potency [1] > 11.4 µM | activity change, negative = inhibition [2] -4.84% | activity change, negative = inhibition [4] 2.12% | activity, negative = inhibition [5] 11.8% | Potency [6] > 46 µM | Potency [7] > 9.22 µM | Potency [8] | Potency [9]

O=S(=O)(O)[C@@H](CO)c1ccccc1 (tested in a mixture with another compound)
inactive: Potency [1] > 11.4 µM | activity change, negative = inhibition [2] -0.645% | activity change, negative = inhibition [3] -1.9% [at 2.29 µM] | activity change, negative = inhibition [4] 3.56% | activity, negative = inhibition [5] -7.29% | Potency [6] > 46 µM | Potency [7] > 9.22 µM | Potency [8] | Potency [9]

CCCCn1cnc2c(SC)ncnc21
inactive: Potency [1] > 11.4 µM | activity change, negative = inhibition [2] -0.746% | activity change, negative = inhibition [4] 5.83% | activity, negative = inhibition [5] 8.32% | Potency [6] > 46 µM | Potency [7] > 9.22 µM | Potency [8] | Potency [9]
active: Potency [3] 3.16 µM

O=C(O)CNC(=O)c1ccccc1O
inactive: Potency [1] > 11.4 µM | activity change, negative = inhibition [2] 6.2% | activity change, negative = inhibition [4] 10.4% | activity, negative = inhibition [5] 6.14% | Potency [6] > 46 µM | Potency [7] > 9.22 µM | Potency [8] | Potency [9]
active: Potency [3] 5.01 µM
